Results: the supplement of paper PMC11732987, “Enantioselective OTUD7B fragment discovery through chemoproteomics screening and high-throughput optimisation” (Communications Chemistry, 2025)

What was measured:
Assay in all cases: log2 ratio of Biotin-Ahx-Ub-VS probe labelling (fragment/DMSO); higher = less target engagement (more negative = stronger competition), active = hit call of the paper (q ≤ 0.05, log2 ratio ≤ -1)
Conditions in all cases: compound concentration: 200 uM; treatment time: 3 h
USP19 = molecular target: T1, USP19 (UniProt O94966)
T1 sequence (whole entry): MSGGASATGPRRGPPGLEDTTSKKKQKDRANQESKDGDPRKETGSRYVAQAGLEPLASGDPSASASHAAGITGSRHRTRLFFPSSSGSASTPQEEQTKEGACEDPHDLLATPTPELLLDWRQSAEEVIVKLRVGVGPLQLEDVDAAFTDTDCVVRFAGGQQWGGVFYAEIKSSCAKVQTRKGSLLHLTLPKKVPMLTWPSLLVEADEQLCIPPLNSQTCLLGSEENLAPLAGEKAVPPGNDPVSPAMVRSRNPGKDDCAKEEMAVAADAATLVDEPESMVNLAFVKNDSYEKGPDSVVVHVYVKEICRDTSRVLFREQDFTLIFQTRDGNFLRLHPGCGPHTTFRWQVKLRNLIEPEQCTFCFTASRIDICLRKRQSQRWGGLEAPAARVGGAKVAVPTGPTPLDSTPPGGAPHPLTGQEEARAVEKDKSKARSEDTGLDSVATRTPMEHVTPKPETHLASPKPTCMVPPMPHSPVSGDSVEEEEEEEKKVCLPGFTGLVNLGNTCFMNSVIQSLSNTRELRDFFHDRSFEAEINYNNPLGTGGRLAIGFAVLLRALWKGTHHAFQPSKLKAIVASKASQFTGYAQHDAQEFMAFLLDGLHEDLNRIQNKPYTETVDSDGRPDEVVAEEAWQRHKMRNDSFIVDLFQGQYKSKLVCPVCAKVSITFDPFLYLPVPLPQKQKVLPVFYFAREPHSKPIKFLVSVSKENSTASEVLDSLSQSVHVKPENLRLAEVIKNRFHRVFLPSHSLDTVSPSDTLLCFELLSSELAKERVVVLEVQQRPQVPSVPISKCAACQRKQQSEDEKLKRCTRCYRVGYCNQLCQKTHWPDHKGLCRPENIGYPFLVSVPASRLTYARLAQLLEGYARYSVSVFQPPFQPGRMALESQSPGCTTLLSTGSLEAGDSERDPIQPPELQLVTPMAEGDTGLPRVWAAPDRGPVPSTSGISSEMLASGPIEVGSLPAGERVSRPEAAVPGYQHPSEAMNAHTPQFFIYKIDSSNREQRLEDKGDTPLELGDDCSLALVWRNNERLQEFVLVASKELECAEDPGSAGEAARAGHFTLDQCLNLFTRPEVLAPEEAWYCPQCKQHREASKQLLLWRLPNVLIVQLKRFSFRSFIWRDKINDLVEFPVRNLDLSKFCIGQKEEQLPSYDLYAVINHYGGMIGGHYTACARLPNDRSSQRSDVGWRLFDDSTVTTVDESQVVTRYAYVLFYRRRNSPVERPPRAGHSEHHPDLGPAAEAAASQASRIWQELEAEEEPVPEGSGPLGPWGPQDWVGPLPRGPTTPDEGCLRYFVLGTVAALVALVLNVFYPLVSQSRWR
In short: (§1)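 Fragment (200 µM) or vehicle was incubated for 3 h with triplicate HEK293T lysate samples of 495 µg, which were then treated with Biotin-Ahx-Ub-VS at 0.5 µM final for 1 h. Labelled DUBs were enriched on NeutrAvidin, digested with LysC and trypsin, and analysed by diaPASEF LC-MS/MS. Values are average log2 fragment/vehicle ratios from an unpaired t-test on global-median-normalised Spectronaut label-free quantities, using proteins with ≥2 unique peptides.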

USP22 = molecular target: T2, USP22 (UniProt Q9UPT9)
T2 sequence (whole entry): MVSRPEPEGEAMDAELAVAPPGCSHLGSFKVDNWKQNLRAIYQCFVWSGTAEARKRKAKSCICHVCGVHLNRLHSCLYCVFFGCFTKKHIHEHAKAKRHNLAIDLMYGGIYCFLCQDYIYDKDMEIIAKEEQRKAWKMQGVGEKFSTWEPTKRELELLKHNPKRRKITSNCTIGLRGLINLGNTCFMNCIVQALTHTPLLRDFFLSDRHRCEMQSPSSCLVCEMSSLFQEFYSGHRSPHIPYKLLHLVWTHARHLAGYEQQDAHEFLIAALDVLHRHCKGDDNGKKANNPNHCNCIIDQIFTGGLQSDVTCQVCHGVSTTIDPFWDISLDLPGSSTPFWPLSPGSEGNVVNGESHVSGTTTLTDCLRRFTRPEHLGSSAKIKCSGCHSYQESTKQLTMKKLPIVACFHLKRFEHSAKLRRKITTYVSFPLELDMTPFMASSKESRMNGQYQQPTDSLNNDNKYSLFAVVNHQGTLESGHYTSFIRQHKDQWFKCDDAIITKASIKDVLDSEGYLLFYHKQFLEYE
In short: as §1

USP24 = USP24 (UniProt Q9UPU5)
In short: as §1

USP25 = molecular target: T3, USP25 (UniProt Q9UHP3)
T3 sequence (whole entry): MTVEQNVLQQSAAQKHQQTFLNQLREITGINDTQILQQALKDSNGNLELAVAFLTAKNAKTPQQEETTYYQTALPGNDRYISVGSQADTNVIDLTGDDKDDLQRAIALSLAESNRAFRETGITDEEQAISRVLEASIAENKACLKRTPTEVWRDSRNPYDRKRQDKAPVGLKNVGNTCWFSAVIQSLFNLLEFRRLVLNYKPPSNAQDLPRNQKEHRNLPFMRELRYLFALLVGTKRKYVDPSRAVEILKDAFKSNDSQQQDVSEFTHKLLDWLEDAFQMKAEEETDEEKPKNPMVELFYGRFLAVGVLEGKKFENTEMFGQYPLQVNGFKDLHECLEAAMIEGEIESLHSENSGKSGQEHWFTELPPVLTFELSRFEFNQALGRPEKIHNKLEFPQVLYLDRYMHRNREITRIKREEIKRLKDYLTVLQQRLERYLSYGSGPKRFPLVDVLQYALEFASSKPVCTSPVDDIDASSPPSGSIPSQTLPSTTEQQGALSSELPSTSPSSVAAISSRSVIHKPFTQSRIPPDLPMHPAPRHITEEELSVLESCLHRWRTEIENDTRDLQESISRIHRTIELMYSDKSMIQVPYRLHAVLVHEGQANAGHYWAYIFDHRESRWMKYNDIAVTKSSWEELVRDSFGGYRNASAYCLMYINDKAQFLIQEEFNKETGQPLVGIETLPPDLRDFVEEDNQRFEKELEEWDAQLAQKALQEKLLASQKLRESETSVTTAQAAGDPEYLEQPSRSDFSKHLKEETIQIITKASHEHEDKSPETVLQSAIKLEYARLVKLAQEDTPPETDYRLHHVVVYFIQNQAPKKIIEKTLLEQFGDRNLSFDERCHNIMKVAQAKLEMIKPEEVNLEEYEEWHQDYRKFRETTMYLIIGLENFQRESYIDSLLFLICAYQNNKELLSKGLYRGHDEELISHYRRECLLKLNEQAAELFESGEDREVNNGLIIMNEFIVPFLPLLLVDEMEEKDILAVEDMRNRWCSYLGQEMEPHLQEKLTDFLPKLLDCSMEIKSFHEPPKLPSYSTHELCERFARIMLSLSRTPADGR
In short: as §1

USP28 = molecular target: T4, USP28 (UniProt Q96RU2)
T4 sequence (whole entry): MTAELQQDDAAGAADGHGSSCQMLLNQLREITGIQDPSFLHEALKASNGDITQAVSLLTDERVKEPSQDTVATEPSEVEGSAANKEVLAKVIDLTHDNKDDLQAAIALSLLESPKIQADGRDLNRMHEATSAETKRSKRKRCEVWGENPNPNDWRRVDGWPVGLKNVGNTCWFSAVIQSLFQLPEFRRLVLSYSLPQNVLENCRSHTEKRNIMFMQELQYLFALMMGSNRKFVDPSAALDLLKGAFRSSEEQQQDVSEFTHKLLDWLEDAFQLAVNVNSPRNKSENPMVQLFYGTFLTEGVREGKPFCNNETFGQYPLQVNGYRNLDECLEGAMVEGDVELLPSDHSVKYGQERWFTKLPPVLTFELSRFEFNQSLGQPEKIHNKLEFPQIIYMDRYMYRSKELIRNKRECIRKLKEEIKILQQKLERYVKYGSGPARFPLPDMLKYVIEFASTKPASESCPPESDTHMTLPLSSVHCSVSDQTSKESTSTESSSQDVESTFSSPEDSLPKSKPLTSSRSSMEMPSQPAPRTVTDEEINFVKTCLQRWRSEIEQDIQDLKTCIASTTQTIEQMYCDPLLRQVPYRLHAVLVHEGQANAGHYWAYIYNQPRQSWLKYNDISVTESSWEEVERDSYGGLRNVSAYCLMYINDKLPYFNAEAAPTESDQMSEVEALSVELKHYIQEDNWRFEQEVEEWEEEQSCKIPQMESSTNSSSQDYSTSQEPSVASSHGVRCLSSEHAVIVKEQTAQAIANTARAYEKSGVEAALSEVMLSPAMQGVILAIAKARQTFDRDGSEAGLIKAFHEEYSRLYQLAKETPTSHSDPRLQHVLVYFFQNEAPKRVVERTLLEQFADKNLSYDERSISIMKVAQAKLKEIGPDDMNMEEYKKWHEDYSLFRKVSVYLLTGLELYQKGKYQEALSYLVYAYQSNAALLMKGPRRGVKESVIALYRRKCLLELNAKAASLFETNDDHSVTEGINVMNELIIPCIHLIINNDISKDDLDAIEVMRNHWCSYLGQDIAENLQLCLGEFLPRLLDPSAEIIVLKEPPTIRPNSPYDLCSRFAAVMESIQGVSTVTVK
In short: as §1

Measured: log2 ratio of Biotin-Ahx-Ub-VS probe labelling

USP24, sequence (Q9UPU5 whole entry): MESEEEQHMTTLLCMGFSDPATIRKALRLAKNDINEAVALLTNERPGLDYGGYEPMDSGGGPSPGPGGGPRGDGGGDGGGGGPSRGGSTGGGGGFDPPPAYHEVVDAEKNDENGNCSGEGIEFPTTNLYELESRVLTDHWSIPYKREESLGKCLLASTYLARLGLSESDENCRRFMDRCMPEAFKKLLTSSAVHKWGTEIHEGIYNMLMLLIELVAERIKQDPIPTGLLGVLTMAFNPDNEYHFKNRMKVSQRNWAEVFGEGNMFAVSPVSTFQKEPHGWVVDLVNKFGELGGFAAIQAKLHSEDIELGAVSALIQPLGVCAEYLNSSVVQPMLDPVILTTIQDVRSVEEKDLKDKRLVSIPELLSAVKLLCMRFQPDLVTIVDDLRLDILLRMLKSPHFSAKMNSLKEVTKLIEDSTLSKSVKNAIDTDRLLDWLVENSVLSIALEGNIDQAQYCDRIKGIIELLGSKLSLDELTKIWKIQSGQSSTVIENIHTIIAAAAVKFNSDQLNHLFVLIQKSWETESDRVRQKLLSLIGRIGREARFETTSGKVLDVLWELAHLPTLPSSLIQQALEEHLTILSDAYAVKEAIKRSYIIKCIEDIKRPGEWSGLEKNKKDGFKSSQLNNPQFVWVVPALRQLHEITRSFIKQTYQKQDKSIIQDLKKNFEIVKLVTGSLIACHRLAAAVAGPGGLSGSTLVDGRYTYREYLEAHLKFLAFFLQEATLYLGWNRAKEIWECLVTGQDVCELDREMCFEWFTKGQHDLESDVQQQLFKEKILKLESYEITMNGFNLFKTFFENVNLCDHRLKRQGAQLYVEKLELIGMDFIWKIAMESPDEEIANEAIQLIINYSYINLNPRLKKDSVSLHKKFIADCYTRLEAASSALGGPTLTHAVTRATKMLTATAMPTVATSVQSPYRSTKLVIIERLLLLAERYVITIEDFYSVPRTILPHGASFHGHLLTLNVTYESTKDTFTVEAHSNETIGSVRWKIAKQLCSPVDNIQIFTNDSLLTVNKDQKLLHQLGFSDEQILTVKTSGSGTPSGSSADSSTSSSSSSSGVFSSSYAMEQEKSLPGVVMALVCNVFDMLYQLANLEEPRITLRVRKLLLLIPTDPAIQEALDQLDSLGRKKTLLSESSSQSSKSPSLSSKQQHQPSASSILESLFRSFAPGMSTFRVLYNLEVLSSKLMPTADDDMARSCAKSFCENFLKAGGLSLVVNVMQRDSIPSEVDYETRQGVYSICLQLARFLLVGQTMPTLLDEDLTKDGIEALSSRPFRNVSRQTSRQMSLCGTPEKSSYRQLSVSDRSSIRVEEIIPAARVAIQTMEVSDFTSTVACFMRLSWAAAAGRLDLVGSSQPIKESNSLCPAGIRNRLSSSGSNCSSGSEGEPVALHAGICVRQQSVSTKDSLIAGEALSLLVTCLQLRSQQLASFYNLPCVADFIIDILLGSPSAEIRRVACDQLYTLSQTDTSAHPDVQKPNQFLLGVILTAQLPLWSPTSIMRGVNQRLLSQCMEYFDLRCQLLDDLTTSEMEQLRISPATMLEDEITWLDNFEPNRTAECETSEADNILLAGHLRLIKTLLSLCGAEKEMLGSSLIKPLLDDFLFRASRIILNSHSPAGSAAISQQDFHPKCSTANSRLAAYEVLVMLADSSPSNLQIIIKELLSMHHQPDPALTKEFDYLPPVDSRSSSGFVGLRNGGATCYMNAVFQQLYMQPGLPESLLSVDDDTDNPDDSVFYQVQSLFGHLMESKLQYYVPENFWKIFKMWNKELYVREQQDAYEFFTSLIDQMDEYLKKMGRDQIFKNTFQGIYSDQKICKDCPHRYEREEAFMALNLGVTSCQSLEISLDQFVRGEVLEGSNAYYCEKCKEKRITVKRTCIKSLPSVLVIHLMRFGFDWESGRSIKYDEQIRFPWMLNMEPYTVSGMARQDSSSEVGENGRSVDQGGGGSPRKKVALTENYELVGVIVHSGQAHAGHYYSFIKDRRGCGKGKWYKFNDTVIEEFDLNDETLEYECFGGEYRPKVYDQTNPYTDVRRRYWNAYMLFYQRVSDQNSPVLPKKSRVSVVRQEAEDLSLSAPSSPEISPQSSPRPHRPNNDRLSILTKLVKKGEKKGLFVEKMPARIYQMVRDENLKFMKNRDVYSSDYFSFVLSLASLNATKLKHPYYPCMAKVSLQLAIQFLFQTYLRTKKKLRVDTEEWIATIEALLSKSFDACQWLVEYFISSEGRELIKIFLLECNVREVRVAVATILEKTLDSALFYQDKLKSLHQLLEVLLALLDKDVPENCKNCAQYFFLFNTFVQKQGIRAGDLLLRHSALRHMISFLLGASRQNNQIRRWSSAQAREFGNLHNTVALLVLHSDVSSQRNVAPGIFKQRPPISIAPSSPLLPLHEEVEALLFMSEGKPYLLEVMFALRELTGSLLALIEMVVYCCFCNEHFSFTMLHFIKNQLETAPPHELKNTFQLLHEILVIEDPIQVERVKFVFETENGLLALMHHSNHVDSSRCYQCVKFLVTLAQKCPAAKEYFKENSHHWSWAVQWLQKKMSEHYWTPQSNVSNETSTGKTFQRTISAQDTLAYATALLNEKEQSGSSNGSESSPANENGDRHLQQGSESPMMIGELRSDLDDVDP

Cc1cccc2nc(CCNC(=O)CCl)cn12.Cl
inactive: USP19 -0.242 | USP22 0.075 | USP24 -0.429 | USP25 -0.267 | USP28 -0.53
